MITF inh – blocks human microphthalmia-associated transcription factor. O75030. AlphaScreen MITF homodimerization, bead proximity signal. inhibition, % at 2.6 µM. hit rate 0.91% among 650,000. AID 1259374; in the data active = inhibition above about 50%;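 note: 0% = vehicle wells with protein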
TEAD-YAP block – TEAD-YAP interaction inhibition; HEK-TIYL cells, TEAD-Gal4/YAP UAS-luciferase luminescence; inhibition, % at 9.12 µM; hit rate 1.4% among 640,000; AID 1259422; in the data active = inhibition above about 32%;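 note: 0% = median of test compound wells and 100% = reference inhibitor wells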
GPR151 ag – activates the human receptor GPR151; Q8TDV0; PathHunter beta-arrestin GPR151 cells, luminescence; activation, % at 11.2 µM; hit rate 1% among 650,000; AID 1508602; in the data active = activation above about 4.9%;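 note: 0% = median of compound wells and 100% = cells with positive control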
Target sequence (Q8TDV0 whole entry, looked up): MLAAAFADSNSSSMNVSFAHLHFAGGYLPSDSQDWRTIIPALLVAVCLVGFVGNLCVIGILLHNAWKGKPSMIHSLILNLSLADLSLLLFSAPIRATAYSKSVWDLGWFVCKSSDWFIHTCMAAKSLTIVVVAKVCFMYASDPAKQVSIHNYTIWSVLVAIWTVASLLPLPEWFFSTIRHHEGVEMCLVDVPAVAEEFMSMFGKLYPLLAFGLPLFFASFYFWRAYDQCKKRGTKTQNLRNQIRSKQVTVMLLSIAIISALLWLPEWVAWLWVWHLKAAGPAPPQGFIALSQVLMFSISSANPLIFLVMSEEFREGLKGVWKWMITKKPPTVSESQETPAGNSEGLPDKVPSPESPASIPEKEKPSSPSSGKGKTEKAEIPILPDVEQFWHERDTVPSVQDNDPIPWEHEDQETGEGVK
FBW7 act – human FBW7 E3 ligase activation, primary screen; AlphaScreen FBW7–phospho-cyclin E peptide binding, activator screen; normalized activity (activation), % at 26.1 µM; hit rate 0.13% among 650,000; in the data active = normalized activity above about 1.9%;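 note: purified mutant Fbw7 with reduced substrate affinity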
The depositor's hits bear a star; ! = not confirmed by another sample. Only some compounds are listed: those with a hit (about 3.4% of all), similar ones and a draw of the others.

SMILES	MITF inh	TEAD-YAP block	GPR151 ag	FBW7 act
O=C(NCCOc1ccccc1)C(=O)NCc1ccco1	10	48*	1	0
CCCCN(C)S(=O)(=O)c1cc(C(=O)Nc2cccc(C)c2)ccc1F	4	2	5	0
CC(C)Nc1ncnc2c1cnn2-c1ccc(Cl)cc1	18	56*	0	0
COC(=O)COc1cccc(C2C3=C(CC(C)(C)CC3=O)OC3=C2C(=O)CC(C)(C)C3)c1	13	2	0	0
O=C(c1cc([N+](=O)[O-])ccc1Cl)N1CCCCCC1	1	4	1	0
Oc1c(CN2CCOCC2)cc(Br)c2cccnc12	47	49*	1	0
C[C@H]1[C@@H](OC(=O)CCC(=O)O)O[C@@H]2OC3(C)CC[C@H]4[C@H](C)CC[C@@H]1[C@@]24OO3	-1	82*	0	0
COc1ccc(Oc2nc3c(C)cccn3c(=O)c2/C=C(\C#N)C(=O)N2CCCCC2)cc1	6	4	1	0
Cc1cc(NC(=O)C(C)(C)C)ccc1Br	-7	0	2	0
CCN(CC)c1ccc2cc(S(=O)(=O)c3ccc(F)cc3)c(=O)oc2c1	-32	-17	-1	2.1*
O=C1CC(c2cccc([N+](=O)[O-])c2)c2c(ccc3ccccc23)N1 (configuration not stated)	-5	61*	1	0
CC(CC(=O)NC1CCCCC1)CC1=NS(=O)(=O)c2ccccc2N1 (configuration not stated)	-3	-1	2	0
COc1cccc(N2CCN(c3c4c(nc5nncn35)CCC4)CC2)c1	7	37*	-2	0
CC1=NN(c2cc(C)cc(C)c2)C(=O)C1	7	3	0	0
CCOc1ccc(Br)cc1/C=C1/C(=O)N(c2ccccc2)N=C1C	-12	3	-1	0
COc1ccc(CN2C(=O)C3C(C(=O)Nc4ccc(Br)cc4)C4C=CC3(O4)C2C(=O)NC2CCCCC2)cc1 (configuration not stated)	-2	2	0	0
COC(=O)CN(c1cc(OC)ccc1OC)S(=O)(=O)c1ccc(C)cc1	3	44*	2	0
O=C1CC(NCc2ccc3c(c2)OCO3)C(=O)N1CC(c1ccccc1)c1ccccc1 (configuration not stated)	9	1	2	0
Cc1nnc(SCC(=O)Nc2ccc3ccccc3c2)s1	15	10	-1	2.0*
CN(CCc1ccccc1)C(=O)c1ccc2c(c1)CC(c1nc3ccc(-c4ccnc(N)n4)cc3[nH]1)CO2 (configuration not stated)	-14	73*	2	0
O=C1c2ccccc2C(=O)N1c1ncc(Cc2cc(Cl)ccc2Cl)s1	9	9	-1	0
COc1ccc(CCNc2nc(Nc3ccncc3)nc3nc[nH]c23)cc1	2	44*	0	0
O=c1c(-c2ccc(O)cc2)coc2cc(O)cc(O)c12	15	44*!	-2	0
Nc1ncccc1C(=O)OCCOc1c(Cl)cccc1Cl	-5	8	0	0
COc1ccc(Nc2cc(-c3cncc(-c4ccccc4)c3)nc(C)n2)cc1	-1	50*	0	0
SMILES	MITF inh	TEAD-YAP block	GPR151 ag	FBW7 act
CCN(CCN(C)C)c1ncnc2c1cnn2-c1ccc(Cl)cc1	5	50*	-1	0
COc1ccc(O)c(/C=N/Nc2nnc(C)c(=O)[nH]2)c1	79*	72*	-2	-1
O=c1c(CN2CCN(c3cccc(C(F)(F)F)c3)CC2)coc2ccccc12	35	62*	0	0
CC(C)(C)c1ccc(-c2csc(NC(=O)c3cc([N+](=O)[O-])ccc3Cl)n2)cc1	3	43*	0	0
N#CCCNc1ccc2c(c1)OCCO2	-7	2	0	0
CCCNC(=O)c1cccc(-c2ccc(N3CCN(C)CC3)cc2)n1	-3	-16	1	0
COc1ccc2ccccc2c1/C=C1\SC(=Nc2ccc(C)cc2)NC1=O	-3	53*	-1	0
CCc1ccccc1NC(=O)Cn1c(-c2nonc2N)nc2ccccc21	-1	7	1	0
CCOCCCNC(=O)Cc1ccc(NC2=NC3CS(=O)(=O)CC3S2)cc1 (configuration not stated)	-31	5	-2	0
COc1ccc(Br)cc1/C=C/C(=O)c1cccc(NC(C)=O)c1	13	75*	4	0
O=C(Nc1nccs1)c1cc([N+](=O)[O-])ccc1Cl	7	45*	-1	0
CCc1ccc(CNCc2c(C(=O)N(C)Cc3ccccc3)nc3ccccn23)nc1	4	1	0	0
CS(=O)(=O)NC1CCC(Nc2cc(Nc3ccccc3C(N)=O)c(C(F)(F)F)cn2)CC1 (configuration not stated)	11	98*	-2	1
COc1ccc2sc(Nc3nc(-c4ccccn4)cs3)nc2c1	25	37*	4	-1
CCOc1ccc(C2C(C(=O)OC)=C(C)NC3=C2C(=O)CC(c2ccc(OC)c(OC)c2)C3)cc1OC (configuration not stated)	-1	41*	-1	0
O=C1CCCN1CCCNc1nc(Nc2nccc3ccccc23)nc2c1ncn2-c1ccsc1	-1	59*	2	0
CCOc1ccc2nc(NCCNC(=O)CC(C)(C)C)c(C#N)cc2c1	1	9	-1	1
Cc1noc(-c2ccc(NC(=O)c3cccnc3)cc2)n1	13	43*	-10	0
CC(NS(=O)(=O)c1ccc(F)cc1)C(=O)NCc1ccccc1 (configuration not stated)	-2	-10	0	0
Cn1c(=O)cc(OCCCC(=O)Nc2cccc(C(F)(F)F)c2)c2ccccc21	0	-8	2	0
CSc1ccc(CN(CCO)Cc2ccccc2)cc1	35	13	2	1
N#Cc1c(NC(=O)/C=C/c2ccc(Cl)cc2)sc2c1CCCC2	-5	5	-1	0
O=C1c2ccccc2C(=O)N1CCCCN(C(=O)c1ccc([N+](=O)[O-])cc1)c1ccc(Cl)cc1	1	-10	-2	0
COc1ccc(CN2CCC(C(=O)NCCc3ccccc3)CC2)cc1	36	0	1	0
O=C(/C=C/c1ccc(Cl)cc1)Nc1nnc(C(F)(F)F)s1	-3	-6	1	0
CC(C)(C)NS(=O)(=O)c1ccc(F)cc1	-5	-2	1	0
Cc1cnc(Nc2ccc(N3CCOCC3)cc2)nc1NCc1cccnc1	8	-9	0	0
CC(C)N(C)C(=O)CC1(c2ccccc2)CC(=O)N(CCCOc2cccnc2)C1=O (configuration not stated)	9	-2	1	1

Screens (PubChem)
